# Compound activity: PubChem BioAssay, several laboratories
# Y pestis TopoI = Y. pestis Topo-I inhibition via cleavage products; Y. pestis Topo-I cleavage product accumulation, plate reader; activity, % at 10 µM; 360,000 compounds, 0.064% hits; AID 504884; in the data active = activity above about 50%, passing the limit was not always enough; inconclusive = no clear call, values can overlap the other calls
# PrP UTR inh = inhibition of PrP 5' UTR reporter expression. cell-based PrP 5' UTR mRNA reporter, plate reader. inhibition, % (concentration not given with the values). 340,000 compounds, 0.35% hits; in the data active = inhibition above about 52%; note: 0 = median of the neutral control wells
# CCHF vOTU inh = CCHFV vOTU protease inhibition. AID 651958. inhibition, % at 11.5 µM. 370,000 compounds, 0.55% hits. Pep-AMC fluorescence; in the data active = inhibition above about 30%; note: 0% = vehicle wells with enzyme and 100% = no enzyme wells
# BJeLR viability = kills HRASV12-expressing BJeLR cells; BJeLR (HRASV12) viability, CellTiter-Glo ATP luminescence, 48 h; inhibition, % (no concentration beside the values); 300,000 compounds, 0.17% hits; in the data active = inhibition above about 50%; inconclusive = no clear call, values can overlap the other calls
# PrPC TRFRET = cell surface PrPC inhibition, primary TR-FRET screen; P04156; TR-FRET read-out; inhibition, % at 13.8 µM; 370,000 compounds, 0.43% hits; in the data active = inhibition above about 24%; note: 0% = median of the test wells and 100% = reference compound wells
# PfHsp40 rescue = rescue of PfHsp40-mediated yeast toxicity; 340,000 compounds, 0.68% hits; growth rescue, % at 12.5 µM; AID 504582; S. cerevisiae expressing PfHsp40, growth rescue, ATP luminescence; in the data active = growth rescue above about 28%, passing the limit was not always enough; inconclusive = no clear call, values can overlap the other calls;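 note: yeast W303a lacking pdr1 and pdr3 grown in galactose medium; growth measured after three days at 30 °C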
# PrP UTR cherry = prion 5' UTR mRNA inhibition, cherry-pick retest; shares compounds with PrP UTR inh; 1,100 compounds, 48% hits; inhibition, % at 2.5 µM; cell-based prion protein 5' UTR reporter, plate reader; in the data active = inhibition above about 54%; inconclusive = no clear call, values can overlap the other calls
# * = called active by the depositor; ? = inconclusive; nt = not tested or not shown. This is a sample that favours compounds with a hit; in the whole collection about 2% have one here.
SMILES,Y pestis TopoI,PrP UTR inh,CCHF vOTU inh,BJeLR viability,PrPC TRFRET,PfHsp40 rescue,PrP UTR cherry
Cc1cc(C=C2C(=O)c3ccccc3C2=O)c(C)n1-c1ccccc1,3.0,75.4*,6.5,16.4,-11.2,-0.5,61.8*
N#CC1=C2N=C(N)c3ccccc3N2C2=C(C(=O)CCC2)C1c1cccc(Cl)c1 (stereo not drawn),-2.3,70.1*,1.3,-7.5,-4.6,0.6,3.2
Cc1ccc2nc(-c3ccccc3)nn2c1,3.0,61.2*,-4.3,nt,3.1,-0.9,?
Cc1nn(-c2ccccc2)c(N)c1Sc1cccc([N+](=O)[O-])c1,-5.4,-18.6,0.8,-1.0,-19.0,0.0,nt
O=C(CSc1nnc(-c2ccncc2)o1)Nc1nncs1,3.0,-12.1,5.4,3.9,0.3,0.3,nt
COC(=O)c1cc2c(cc1[N+](=O)[O-])OCO2,-11.0,-8.1,-4.2,-3.1,-8.2,-2.5,nt
C[C@H](c1ccccc1)N1C[C@@H](COCc2ccccc2)Oc2cccc(Oc3ccc(F)cc3)c2S1(=O)=O,nt,nt,2.4,nt,3.4,nt,nt
Oc1ccc(CNc2ccccc2C(F)(F)F)c2cccnc12,nt,nt,nt,nt,-7.3,nt,nt
COc1cc(SC)ccc1C(=O)Nc1ncc(C)s1,10.1,74.1*,5.2,9.1,2.7,0.7,69.2*
Cc1ccc(CN2CCCCC(NC(=O)c3ccc(F)cc3)C2=O)cc1 (stereo not drawn),nt,nt,-3.9,nt,6.3,nt,nt
Cc1ccc(S(=O)(=O)N2CCC(=O)CC2c2ccccc2)cc1 (stereo not drawn),-2.2,56.2*,3.9,nt,-6.5,-0.9,-39.3
C[C@]12CC[C@H](O)C[C@H]1CC[C@@H]1[C@@H]2CC[C@]2(C)[C@@H](C3=CC(=O)OC3)CC[C@]12O,2.4,77.2*,0.8,nt,-1.0,0.0,84.1*
C[C@@H]1CN(C(=O)OC(C)(C)C)CCN1c1ccc(N2CCN(Cc3ccccc3)[C@@H](C)C2)c(C#N)c1,nt,nt,-3.1,nt,9.3,nt,nt
CC(CO)(CO)NC(=O)c1ccc(C#Cc2cccc(F)c2)cn1,nt,nt,-4.3,nt,-2.7,nt,nt
COc1ccccc1-c1nnc2sc(-c3cc4ccccc4o3)nn12,21.9,53.6*,-7.9,21.1,-0.6,-0.3,64.0*
O=S1(=O)c2ccc(N3CCCC3)cc2Oc2ccccc2CN1Cc1cn(Cc2ccc(F)cc2)nn1,nt,nt,7.4,nt,-1.8,nt,nt
CC(=O)OC(C)(C)/C=C/C(=O)[C@](C)(O)C1[C@H](O)C[C@@]2(C)C3CC=C4C(C[C@H](O)C(=O)C4(C)C)[C@]3(C)C(=O)C[C@]12C (stereo partly drawn),6.1,83.6*,nt,nt,nt,-1.3,89.9*
COCc1nnc(NS(=O)(=O)c2ccc(F)cc2)s1,8.6,-19.1,-14.5,-5.8,2.4,-1.4,nt
CCC(=O)OCCCN1C(=O)CCC12CCC(C)CC2 (stereo not drawn),nt,nt,-0.1,nt,-2.4,nt,nt
COc1cccc(-c2cc(=O)[nH][nH]2)c1,-1.2,-28.1,9.1,-9.6,-1.1,-0.1,nt
CN1C(CCl)Nc2cc(Cl)c(S(N)(=O)=O)cc2S1(=O)=O (stereo not drawn),1.6,76.7*,-8.2,nt,3.2,-0.9,-14.9
COC(=O)c1cc2c(c3c4ccccc4n(S(=O)(=O)c4ccc(C)cc4)c13)C(=O)N(CC(C)C)C2,nt,nt,19.8,nt,12.3,nt,nt
CN(C)CCNCCCNc1c2ccccc2nc2cccc([N+](=O)[O-])c12,-16.6,95.1*,-7.9,nt,-12.6,-1.0,97.5*
Cc1nn(-c2ccccc2)c(C)c1/C=N\N1CCN(Cc2ccccc2Cl)CC1,nt,nt,1.9,nt,9.2,nt,nt
O=C(Nc1nccs1)c1cc2c(s1)CCCCC2,-1.7,63.7*,1.9,18.2,3.7,?,72.1*
SMILES,Y pestis TopoI,PrP UTR inh,CCHF vOTU inh,BJeLR viability,PrPC TRFRET,PfHsp40 rescue,PrP UTR cherry
Cc1ccc(S(=O)(=O)N(C)[C@H]2C[C@H]3c4[nH]c5c(-c6ccccc6)cccc5c4CCN3C(=O)[C@H]2[C@H](C)O)cc1,nt,nt,-61.9,nt,-6.5,nt,nt
CCOc1ccc(NC(=O)CC2CC(C)(C)OC2=O)cc1 (stereo not drawn),1.8,1.5,10.0,-7.4,-0.9,-0.2,nt
COc1ccc(-c2cc(-c3cccs3)c(C#N)c(SCC(=O)NCc3ccco3)n2)cc1,5.4,67.9*,nt,nt,nt,-0.7,86.5*
O=C(Nc1ccc(-c2nnc3n2CCCCC3)cc1)c1ccco1,0.2,-28.1,4.5,-3.9,5.5,-0.7,nt
CC(=O)Nc1sc2c(c1-c1cc3ccccc3o1)CCNC2,nt,nt,nt,nt,-7.5,nt,nt
CC(C)(C)C(=O)Nc1cc2nn(-c3ccccc3)nc2cc1Cl,-3.6,86.4*,-3.7,nt,5.1,0.6,72.7*
COc1ccc(CC(N)c2csc(NC(=O)NCc3ccccc3)n2)cc1 (stereo not drawn),-8.2,nt,7.5,nt,-2.6,nt,nt
COc1ccc(NC(=O)NCCCN2CCN(c3ccc(F)cc3)CC2)cc1OC,nt,nt,-3.7,nt,-12.6,nt,nt
Nc1cc(C(Cl)=C(Cl)Cl)c(S(N)(=O)=O)cc1S(N)(=O)=O,-1.6,64.2*,2.6,nt,3.7,0.3,-2.1
COC(=O)c1cc(C)sc1NC(=O)C1C2C=CC(CC2)C1C(=O)O (stereo not drawn),3.9,-10.3,1.3,0.6,23.3,-1.4,nt
CN(C)C(CNC(=O)c1cccc(S(=O)(=O)Nc2ccccc2Cl)c1)c1ccccc1 (stereo not drawn),3.4,-12.6,3.5,nt,4.6,0.7,nt
ClCCCc1cn(C[C@H]2CC[C@@H]([C@@H]3CC[C@H](Cn4cc(CCCCl)nn4)O3)O2)nn1,4.2,68.3*,0.6,-4.7,-2.1,-1.8,-12.7
CC(=O)OC1CC(OC2C(O)CC(OC3C(O)CC(OC4CCC5(C)C(CCC6C5CC(O)C5(C)C(C7=CC(=O)OC7)CCC65O)C4)OC3C)OC2C)OC(C)C1OC1OC(CO)C(O)C(O)C1O (stereo not drawn),3.8,90.4*,3.6,nt,1.3,0.1,89.6*
CCOc1ccc(CN2C(=O)c3ccccc3C2=O)cc1C(=O)NC1CC(C)(C)NC(C)(C)C1,-2.8,84.7*,5.5,nt,-2.8,1.8,-13.3
COc1ccc(N2CCN(C(CNC(=O)C3CCCCC3)c3cccnc3)CC2)cc1 (stereo not drawn),-4.6,1.8,1.8,-5.6,2.9,-1.0,nt
Nc1nc(-c2ccc(NC(=O)c3ccco3)cc2)cs1,-2.9,66.5*,9.5,0.2,7.2,-1.4,16.5
O=C(O)c1cc(S(=O)(=O)N2CCOCC2)c(Sc2ccccn2)cc1Sc1ccccn1,0.8,68.8*,0.7,-7.8,-3.0,0.4,16.2
C=Cc1cc(OC)c2c(c1)c(=O)oc1c2cc(OC)c2c(O)ccc(C3OC(C)C(O)C(C)(O)C3O)c21 (stereo not drawn),-5.9,68.3*,6.1,nt,31.2*,5.5,75.5*
O=C(Cc1ccc(-n2c(=O)c3ccccc3n(Cc3ccc(F)cc3)c2=O)cc1)NCC1CCCO1 (stereo not drawn),1.2,-19.3,-5.3,13.7,-8.5,0.0,nt
Cc1ccc(C(c2nnnn2CC2CCCO2)N2CCN(Cc3ccccc3)CC2)cc1 (stereo not drawn),29.3,67.0*,-1.8,2.3,-11.6,-0.2,2.3
CCN(CC)C1CCCCC1NS(=O)(=O)c1ccc(Cl)cc1 (stereo not drawn),-1.8,79.9*,6.3,3.3,8.5,-0.5,-7.9
